The values that follow come from publication PMC7862700, “An all-to-all approach to the identification of sequence-specific readers for epigenetic DNA modifications on cytosine”.

Assay in all cases: DAPPL (digital affinity profiling via proximity ligation, sequencing); 10 mM Tris-HCl pH 7.5, 50 mM NaCl, 1 mM DTT, 4% glycerol, room temperature, 30 min; GST-TFs on glutathione beads, 16-mer random dsDNA library, 0.1% formaldehyde crosslink after washing; high values mean tight binding
Settings in all cases: protein: recombinant; tags: N-terminal GST; dsDNA, one strand shown

The target of test [1] is T1, FLI1 (Homo sapiens, UniProt Q01543 1-452).
T1 sequence: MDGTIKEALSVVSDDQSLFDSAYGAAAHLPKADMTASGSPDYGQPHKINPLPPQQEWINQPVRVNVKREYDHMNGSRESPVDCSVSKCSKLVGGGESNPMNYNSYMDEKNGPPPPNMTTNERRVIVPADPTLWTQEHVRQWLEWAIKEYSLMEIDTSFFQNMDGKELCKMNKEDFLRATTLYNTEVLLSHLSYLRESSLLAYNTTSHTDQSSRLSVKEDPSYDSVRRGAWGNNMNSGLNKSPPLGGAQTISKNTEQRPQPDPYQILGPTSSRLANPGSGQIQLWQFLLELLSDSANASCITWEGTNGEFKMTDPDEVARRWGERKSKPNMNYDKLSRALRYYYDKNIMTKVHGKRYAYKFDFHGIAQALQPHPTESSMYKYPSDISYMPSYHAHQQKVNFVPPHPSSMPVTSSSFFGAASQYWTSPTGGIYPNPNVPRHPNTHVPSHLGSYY
Summed up: (§1)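 Binding signal is defined as a hexamer's read frequency for one factor over its frequency for the tag-only sample. To obtain reads, GST-fused human transcription factors were expressed in yeast, captured on glutathione beads, barcoded with DNA and pooled with that sample. Pools met 200 nmole of a 16-mer random double-stranded DNA library in Tris/NaCl/DTT/glycerol buffer for 30 min at room temperature before washing, 0.1% formaldehyde crosslinking, proximity ligation (BsaI/T4 ligase, 1 h, 37 °C), PCR and Illumina NextSeq500 sequencing.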

The target of test [2] is T2, ELK1 (Homo sapiens, UniProt P19419 1-428).
T2 sequence: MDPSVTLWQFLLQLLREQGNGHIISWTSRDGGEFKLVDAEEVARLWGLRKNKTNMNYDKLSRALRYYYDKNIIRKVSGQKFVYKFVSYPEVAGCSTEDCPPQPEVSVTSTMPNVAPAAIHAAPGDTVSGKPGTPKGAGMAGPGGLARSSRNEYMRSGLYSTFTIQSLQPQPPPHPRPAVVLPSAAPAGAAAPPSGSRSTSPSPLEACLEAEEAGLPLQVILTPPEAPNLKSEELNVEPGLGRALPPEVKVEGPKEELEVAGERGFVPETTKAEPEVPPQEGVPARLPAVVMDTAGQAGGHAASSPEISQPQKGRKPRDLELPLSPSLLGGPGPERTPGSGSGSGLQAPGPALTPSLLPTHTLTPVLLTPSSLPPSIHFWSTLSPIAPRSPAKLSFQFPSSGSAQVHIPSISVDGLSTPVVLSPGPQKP
The method in brief:
as §1

Test [3] addresses T3, GABPA (Homo sapiens, UniProt Q06546 1-454).
T3 sequence: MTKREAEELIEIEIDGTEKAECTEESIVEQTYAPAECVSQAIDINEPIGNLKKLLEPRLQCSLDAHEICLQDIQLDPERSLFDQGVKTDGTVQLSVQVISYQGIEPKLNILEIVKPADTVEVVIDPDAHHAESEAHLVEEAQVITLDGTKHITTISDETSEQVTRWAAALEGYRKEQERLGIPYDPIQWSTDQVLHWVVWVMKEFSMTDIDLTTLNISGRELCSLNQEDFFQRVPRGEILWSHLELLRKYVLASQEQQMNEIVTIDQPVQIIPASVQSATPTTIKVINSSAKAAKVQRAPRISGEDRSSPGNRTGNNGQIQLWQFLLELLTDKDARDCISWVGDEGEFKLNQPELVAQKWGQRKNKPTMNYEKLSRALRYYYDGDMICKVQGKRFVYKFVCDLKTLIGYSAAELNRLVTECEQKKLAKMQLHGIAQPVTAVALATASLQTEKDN
Summed up: as §1

Test [4] concerns the target T4, ERG (Homo sapiens, UniProt P11308 1-479).
T4 sequence: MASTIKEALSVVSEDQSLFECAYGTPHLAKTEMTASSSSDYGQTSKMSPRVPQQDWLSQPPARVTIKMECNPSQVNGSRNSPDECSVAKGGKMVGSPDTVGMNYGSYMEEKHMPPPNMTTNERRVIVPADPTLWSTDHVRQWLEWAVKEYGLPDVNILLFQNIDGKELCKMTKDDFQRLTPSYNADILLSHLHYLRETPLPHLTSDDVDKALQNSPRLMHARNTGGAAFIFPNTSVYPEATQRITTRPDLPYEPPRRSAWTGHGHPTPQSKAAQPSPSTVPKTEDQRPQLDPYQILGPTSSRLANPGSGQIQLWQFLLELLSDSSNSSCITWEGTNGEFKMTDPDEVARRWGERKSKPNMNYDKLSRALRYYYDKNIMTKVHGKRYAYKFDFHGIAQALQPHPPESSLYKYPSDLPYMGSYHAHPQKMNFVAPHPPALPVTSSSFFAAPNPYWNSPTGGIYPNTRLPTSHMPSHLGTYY
Summed up:
as §1

In test [5] the target is ELF1 (Homo sapiens, UniProt P32519 1-619). The method in brief:
as §1

The target in test [6] is T5, EHF (Homo sapiens, UniProt Q9NZC4 1-300).
T5 sequence: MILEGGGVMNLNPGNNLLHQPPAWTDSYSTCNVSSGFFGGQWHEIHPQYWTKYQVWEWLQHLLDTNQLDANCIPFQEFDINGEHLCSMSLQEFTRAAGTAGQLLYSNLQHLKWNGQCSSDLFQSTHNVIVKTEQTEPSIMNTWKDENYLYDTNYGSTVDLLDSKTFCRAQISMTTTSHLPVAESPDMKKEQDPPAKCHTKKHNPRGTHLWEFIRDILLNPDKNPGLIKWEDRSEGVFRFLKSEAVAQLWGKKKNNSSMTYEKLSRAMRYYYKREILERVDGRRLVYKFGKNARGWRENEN
Summed up: as §1

Test [7] deals with SPI1 (Homo sapiens, UniProt P17947 1-270). Summed up: as §1
Test [8] deals with SPIB (Homo sapiens, UniProt Q01892 1-262). The method in brief: as §1
Test [9] has as its target T6, ELK3 (Homo sapiens, UniProt P41970 1-407).
T6 sequence: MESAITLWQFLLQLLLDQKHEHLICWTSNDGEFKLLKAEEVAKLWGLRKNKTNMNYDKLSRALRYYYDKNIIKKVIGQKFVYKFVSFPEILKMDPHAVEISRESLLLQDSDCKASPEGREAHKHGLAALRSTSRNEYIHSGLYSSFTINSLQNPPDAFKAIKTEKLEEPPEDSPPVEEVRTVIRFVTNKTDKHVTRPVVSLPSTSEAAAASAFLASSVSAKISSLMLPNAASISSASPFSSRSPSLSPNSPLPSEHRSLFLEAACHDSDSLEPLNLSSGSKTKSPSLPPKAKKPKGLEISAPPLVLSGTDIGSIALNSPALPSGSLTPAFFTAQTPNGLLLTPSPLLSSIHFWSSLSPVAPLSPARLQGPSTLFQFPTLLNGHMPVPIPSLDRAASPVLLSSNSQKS
The method in brief: as §1

Sequence of ELF1 (P32519 whole entry): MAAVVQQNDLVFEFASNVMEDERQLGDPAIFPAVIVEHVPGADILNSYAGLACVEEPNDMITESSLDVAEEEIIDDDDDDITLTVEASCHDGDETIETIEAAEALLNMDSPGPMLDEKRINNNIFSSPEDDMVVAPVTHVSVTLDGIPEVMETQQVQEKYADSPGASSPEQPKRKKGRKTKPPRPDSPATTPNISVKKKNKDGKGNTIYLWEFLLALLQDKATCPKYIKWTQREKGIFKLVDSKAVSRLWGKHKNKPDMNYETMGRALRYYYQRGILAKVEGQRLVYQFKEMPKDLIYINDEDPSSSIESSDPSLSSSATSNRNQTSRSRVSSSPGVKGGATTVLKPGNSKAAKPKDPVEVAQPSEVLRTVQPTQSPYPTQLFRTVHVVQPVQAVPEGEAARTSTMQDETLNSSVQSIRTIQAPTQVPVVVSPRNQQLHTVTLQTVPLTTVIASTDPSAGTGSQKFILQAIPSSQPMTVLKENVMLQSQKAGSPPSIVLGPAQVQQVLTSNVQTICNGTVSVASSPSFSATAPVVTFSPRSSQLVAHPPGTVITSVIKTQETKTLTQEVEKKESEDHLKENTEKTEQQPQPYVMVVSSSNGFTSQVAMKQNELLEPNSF
Sequence of SPIB (Q01892 whole entry): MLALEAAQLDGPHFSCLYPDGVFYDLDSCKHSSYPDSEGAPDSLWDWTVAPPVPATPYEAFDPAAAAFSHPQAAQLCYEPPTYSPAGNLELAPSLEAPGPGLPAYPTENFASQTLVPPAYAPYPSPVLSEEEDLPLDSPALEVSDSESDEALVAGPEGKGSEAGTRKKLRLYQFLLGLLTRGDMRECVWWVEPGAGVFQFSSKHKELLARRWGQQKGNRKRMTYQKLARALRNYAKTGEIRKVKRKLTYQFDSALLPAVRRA

For the sequence GCTCCT, the binding signal in test [1] was 1.54 fold enrichment (6-mer frequency, TF over GST control); in test [2], 1.39 fold enrichment (6-mer frequency, TF over GST control); in [3], 1.52 fold enrichment (6-mer frequency, TF over GST control); in [4], 1.32 fold enrichment (6-mer frequency, TF over GST control); in test [5], 1.45 fold enrichment (6-mer frequency, TF over GST control); in test [6], 1.41 fold enrichment (6-mer frequency, TF over GST control). Further, the binding signal in test [7] was 1.4 fold enrichment (6-mer frequency, TF over GST control); in [8], 1.46 fold enrichment (6-mer frequency, TF over GST control); in test [9], 1.33 fold enrichment (6-mer frequency, TF over GST control).
Regarding AGCTAC, the binding signal in test [1] is 1.13 fold enrichment (6-mer frequency, TF over GST control); in test [2] it was 1.11 fold enrichment (6-mer frequency, TF over GST control); in [3], 1.16 fold enrichment (6-mer frequency, TF over GST control); in test [4], 1.13 fold enrichment (6-mer frequency, TF over GST control); in test [5] it was 1.15 fold enrichment (6-mer frequency, TF over GST control); in [6], 1.22 fold enrichment (6-mer frequency, TF over GST control). The binding signal in test [7] is 1.17 fold enrichment (6-mer frequency, TF over GST control); in [8] it was 1.19 fold enrichment (6-mer frequency, TF over GST control); in test [9] it was 1.18 fold enrichment (6-mer frequency, TF over GST control).
Turning to TGAATA, the binding signal in test [1] was 1.05 fold enrichment (6-mer frequency, TF over GST control); in [2], 1.11 fold enrichment (6-mer frequency, TF over GST control); in test [3], 1.2 fold enrichment (6-mer frequency, TF over GST control); in test [4] it was 1.08 fold enrichment (6-mer frequency, TF over GST control); in [5], 1.1 fold enrichment (6-mer frequency, TF over GST control); in test [6], 1.12 fold enrichment (6-mer frequency, TF over GST control). The binding signal was 1.08 fold enrichment (6-mer frequency, TF over GST control) in [7]; 1.05 fold enrichment (6-mer frequency, TF over GST control) in test [8]; 1.06 fold enrichment (6-mer frequency, TF over GST control) in test [9].
Turning to TTCCCG, the binding signal in test [1] is 1.8 fold enrichment (6-mer frequency, TF over GST control); in [2], 1.73 fold enrichment (6-mer frequency, TF over GST control); in test [3], 1.93 fold enrichment (6-mer frequency, TF over GST control); in test [4] it was 2.03 fold enrichment (6-mer frequency, TF over GST control); in [5], 1.82 fold enrichment (6-mer frequency, TF over GST control); in test [6], 1.98 fold enrichment (6-mer frequency, TF over GST control). For the same sequence, the binding signal in test [7] was 2.02 fold enrichment (6-mer frequency, TF over GST control); in test [8], 2.17 fold enrichment (6-mer frequency, TF over GST control); in test [9], 1.78 fold enrichment (6-mer frequency, TF over GST control).
ATAGTA: the binding signal was 1.12 fold enrichment (6-mer frequency, TF over GST control) in [1]; 1.18 fold enrichment (6-mer frequency, TF over GST control) in test [2]; 1.19 fold enrichment (6-mer frequency, TF over GST control) in test [3]; 1.15 fold enrichment (6-mer frequency, TF over GST control) in [4]; 1.19 fold enrichment (6-mer frequency, TF over GST control) in [5]; 1.22 fold enrichment (6-mer frequency, TF over GST control) in test [6]. For the same sequence, the binding signal in test [7] is 1.06 fold enrichment (6-mer frequency, TF over GST control); in test [8], 1.13 fold enrichment (6-mer frequency, TF over GST control); in test [9], 1.12 fold enrichment (6-mer frequency, TF over GST control).
Take GGCTCA: the binding signal in test [1] is 1.22 fold enrichment (6-mer frequency, TF over GST control); in test [2] it was 1.38 fold enrichment (6-mer frequency, TF over GST control); in [3] it was 1.32 fold enrichment (6-mer frequency, TF over GST control); in test [4] it was 1.33 fold enrichment (6-mer frequency, TF over GST control); in test [5], 1.34 fold enrichment (6-mer frequency, TF over GST control); in test [6], 1.23 fold enrichment (6-mer frequency, TF over GST control). For the same sequence, the binding signal in test [7] was 1.24 fold enrichment (6-mer frequency, TF over GST control); in test [8] it was 1.24 fold enrichment (6-mer frequency, TF over GST control); in test [9], 1.23 fold enrichment (6-mer frequency, TF over GST control).
ATTTGC: the binding signal was 1.3 fold enrichment (6-mer frequency, TF over GST control) in test [1]; 1.36 fold enrichment (6-mer frequency, TF over GST control) in test [2]; 1.34 fold enrichment (6-mer frequency, TF over GST control) in test [3]; 1.32 fold enrichment (6-mer frequency, TF over GST control) in test [4]; 1.34 fold enrichment (6-mer frequency, TF over GST control) in test [5]; 1.17 fold enrichment (6-mer frequency, TF over GST control) in [6]. The binding signal is 1.41 fold enrichment (6-mer frequency, TF over GST control) in test [7]; 1.32 fold enrichment (6-mer frequency, TF over GST control) in test [8]; 1.2 fold enrichment (6-mer frequency, TF over GST control) in [9].
